# Source: PubChem
# AMA1 RON2 block: qHTS for Inhibitors of AMA1-RON; Towards Development of Antimalarial Drug Lead: Primary Screen; hit rate 0.2% among 360,000; Potency, µM (doses to about 58.2 µM), for inactives: top-dose activity change, negative = inhibition, usual class: inhibitors; AlphaScreen AMA1-biotinylated RON2 peptide binding; AID 720542, 2013; Plasmodium falciparum AMA1 (3D7) - RON2 peptide interaction;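 further: potency means the concentration at half of the fitted maximal effect; 0% = vehicle wells and -100% = peptide control; nearly all actives have a fitted effect of over 45% in size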
#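 AMA1 (3D7) with his tag at 25 nM final met compounds first, then biotinylated RON2 peptide at 25 nM; detection used donor plus acceptor beads, 10 µg/mL apiece, read by AlphaScreen after 30 min at room temperature.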
# Shiga inhibitor: A qHTS for Small Molecule Inhibitors of Shiga Toxin. Vero cells, Shiga toxin protein synthesis inhibition reporter. inhibition, % at 38.7 µM. hit rate 9.2% among 290,000. AID 2315, 2010; in the data active means inhibition mostly above about 28%, no sharp cut-off; inactive means mostly below about 43%; further: 0% is about no effect
# AmpC inh detg: qHTS Inhibitors of AmpC Beta-Lactamase (assay with detergent). hit rate 0.041% among 370,000. AID 485294, 2010. P00811. AmpC hydrolysis of nitrocefin, absorbance 480 nm, 0.01% Triton. Potency, µM (series often up to 114 µM), without a hit: at the highest dose activity change, negative = inhibition, most hits filed as inhibitors;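 further: potency means the concentration at half of the fitted maximal effect; 0% = no-compound wells and -100% = no-enzyme wells; nearly all actives have a fitted effect of over 25% in size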
# Target sequence (P00811 whole entry, looked up): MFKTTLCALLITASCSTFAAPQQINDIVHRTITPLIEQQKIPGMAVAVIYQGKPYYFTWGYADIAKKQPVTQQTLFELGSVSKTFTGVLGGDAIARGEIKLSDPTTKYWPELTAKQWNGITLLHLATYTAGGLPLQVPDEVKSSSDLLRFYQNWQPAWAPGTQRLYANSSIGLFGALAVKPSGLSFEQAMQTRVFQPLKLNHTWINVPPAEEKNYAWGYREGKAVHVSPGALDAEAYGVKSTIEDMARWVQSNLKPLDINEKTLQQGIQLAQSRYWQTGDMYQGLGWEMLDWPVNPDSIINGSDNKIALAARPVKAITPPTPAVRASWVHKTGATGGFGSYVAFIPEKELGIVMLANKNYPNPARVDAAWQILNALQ
#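 AmpC (5.3 nM in the dispensed reagent) in 20 mM phosphate pH 7.0 with 0.01% (detergent screen) or 0.0001% Triton X-100 was preincubated with compounds for 15 min at room temperature. Nitrocefin was then added from an 800 uM solution, and hydrolysis was followed at 480 nm.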
# CHX counter: Cycloheximide Counterscreen for Small Molecule Inhibitors of Shiga Toxin. cell reporter, cycloheximide protein synthesis inhibition counterscreen. max response, %. hit rate 12% among 300,000. AID 2314, 2010; in the data active means max response mostly above about 13%, no sharp cut-off; inactive means mostly below about 14%; further: read at 38.3 µM for the half of the compounds with a filed dose; 0% is about no effect
# SARS PLpro yeast: qHTS of Yeast-based Assay for SARS-CoV PLP; S. cerevisiae expressing SARS-CoV PLpro, growth rescue; Potency, µM (titrated, usually from 32.9 µM), without a hit: at the top dose activity, positive = growth rescue, hits mostly activators; hit rate 0.19% among 330,000; calls by dose curve; further: potency means the concentration at half of the fitted maximal effect; 0% is about no effect; nearly all actives have a fitted effect of over 55% in size
# AmpC inh no detg: qHTS Inhibitors of AmpC Beta-Lactamase (assay without detergent); AmpC nitrocefin hydrolysis, absorbance 480 nm, 0.0001% Triton; Potency, µM (series often up to 57.1 µM), without a hit: at the highest dose activity change, negative = inhibition, usual class: inhibitors; hit rate 0.52% among 330,000; AID 485341, 2010;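 further: potency means the concentration at half of the fitted maximal effect; plate controls were no compound for no effect and no enzyme for full effect; nearly all actives have a fitted effect of over 20% in size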
#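 20 mM phosphate pH 7.0 + 0.01% (detergent screen) or 0.0001% Triton X-100; 5.3 nM AmpC reagent; cpd preinc 15 min RT; nitrocefin (800 uM stock) to start; A480 q20 s × 4 min; Activity was normalised to no-enzyme and no-compound control wells.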
# Numbers without * were called inactive; i = inactive; u = inconclusive; x = no result shown; [ ] = remark or other dose. The sample as a whole holds a higher share of hits than the screen did. Unless noted, the call rests on the fitted dose curve; in most records, active means well fitted curve in the direction sought with a large enough effect; inconclusive means small, poorly fitted or top-dose-only effect, or another doubt; inactive means no such curve, though single readings can be large; an effect the other way counts as inactive or inconclusive.
SMILES,AMA1 RON2 block,Shiga inhibitor,AmpC inh detg,CHX counter,SARS PLpro yeast,AmpC inh no detg
CCOC(=O)c1ccc2[nH]c3ccccc3c2c1,16%,63*,u,37*,-6%,-52%
CCS(=O)(=O)NCCc1csc(-c2cccnc2)n1,-4%,7,u,2,0%,1%
COC(=O)C1CCN(C(=O)c2oc3c(Cl)cc(C)cc3c2C)CC1,-4%,76*,2%,47*,-11%,169%
COc1ccc2nc(-n3c(C)ccc3C)sc2c1,-5%,77*,u,22*,-6%,-7%
O=C(CCc1ccccc1)NC(=S)Nc1cccc(Br)c1,34%,25,-3%,0,7%,-35%
CC(=O)NC(c1ccc(C(C)C)cc1)c1ccc2cccnc2c1O (stereo not drawn),59%,-11,-9%,3,-21%,76%
COc1cccc(OCc2cc(/C=N/Nc3ccc(C(=O)O)cc3)ccc2OC)c1,-2%,53*,5%,41*,-1%,18µM*
COc1ccccc1N1CCN(C(c2cccs2)C(C)NS(=O)(=O)c2ccccc2)CC1 (stereo not drawn),-18%,3,u,-1,0%,u
O=C(Nc1ccc(Br)cn1)c1cccc2ccccc12,3%,x,x,x,x,x
CCOC(=O)CCC(=O)N1CCNC(=O)C1,-3%,7,6%,4,3%,11µM*
CN(C)c1ccc(/C=C2\SC(=O)N(CC(O)Cn3c4ccccc4c4ccccc43)C2=O)cc1 (stereo not drawn),-5%,-7,-2%,1,-22%,-26%
Cc1ccc(C(=O)NC(=S)Nc2ccc3[nH]c(=O)[nH]c3c2)c(C)c1,5%,-2,-13%,-2,1%,-11%
CC1=CSC2=NC(=O)/C(=C/c3cccc(OC(=O)c4ccco4)c3)C(=N)N12,25%,34*,-9%,11,2%,-39%
CC(=O)OCC(NC(=O)C(COCc1ccccc1)NC(=O)OC(C)(C)C)C1OC(n2cc(F)c(=O)[nH]c2=O)C(OC(C)=O)C1OC(C)=O (stereo not drawn),x,-7,x,-2,x,x
CSc1nc(O)c(N=Nc2ccc(F)cc2F)c(=O)[nH]1,3%,54*,3%,30*,-8%,-22%
Cc1cc(CN(C)C(=O)c2ccc3nc(Cc4ccccc4F)oc3c2)on1,2%,75*,1%,46*,-8%,-11%
Cc1ccc(C)c(S(=O)(=O)N2CCCOC2CNC(=O)C(=O)NC2CCCC2)c1 (stereo not drawn),5%,-8,4%,-2,2%,37%
COc1cccc(C(=O)Oc2ccc(/C=N/Nc3ccc(C(=O)O)cc3)cc2OC)c1,-26%,x,-13%,33*,0%,-39%
COc1ccc(C2/C=C\CC(NC(=O)OCC3c4ccccc4-c4ccccc43)CC(=O)N2Cc2cccc(F)c2)cc1 (stereo not drawn),x,i,x,12,x,x
Cc1csc(NC(=O)c2ccc(Cl)nc2)n1,8%,57*,-9%,47*,0%,-18%
COC(=O)[C@@]12C[C@@H](CC(=O)N3CCCCC3)C(=O)N(CCc3ccc(OC)c(OC)c3)C1=CCC(C)(C)C2,-6%,x,x,x,x,x
O=C(CSc1nc2c(sc3ccccc32)c(=O)n1-c1ccccc1)NCc1ccco1,28%,44,-2%,30*,-1%,-23%
CC1(C)CC(NC(=O)c2ccc3c(c2)OCO3)CC(C)(C)N1,5%,-6,u,-2,2%,-31%
COc1ccc(-n2cc(-c3ccc(Cl)cc3)[nH]c2=S)cc1,61%,13,-3%,13*,1%,-36%
COc1ccc(OC)c(NC(=O)CCCC(=O)NC2CCCCC2)c1,7%,-10,1%,1,-5%,3%
SMILES,AMA1 RON2 block,Shiga inhibitor,AmpC inh detg,CHX counter,SARS PLpro yeast,AmpC inh no detg
CCCCOc1ccc(C2/C(=C(\O)c3ccc4c(c3)OCCO4)C(=O)C(=O)N2CCCN2CCOCC2)cc1 (stereo not drawn),3%,22,-3%,4,-7%,99%
CCOc1ccc(NC(=O)COc2ccc3c(c2)CCC3)cc1OC,36%,x,0%,x,-9%,42%
C=CCn1c(O)c(N=NC(=S)Nc2cccc(OC)c2)c2ccccc21,-10%,-8,-12%,-3,20%,-38%
CCc1ccc(OCC(=O)NCCOc2ccccc2)cc1,6%,66,-14%,27*,1%,-5%
CCc1ccccc1NC(=O)c1cc(-c2cccs2)on1,-4%,38,-13%,17*,-2%,-23%
O=C(Nc1ccc(Br)cc1)c1cccc(N2C(=O)CCC2=O)c1,0%,65*,1%,55*,1%,-4%
O=C(c1cc2c(s1)-c1ccccc1OC2)N1CCc2ccccc2C1,22%,56*,u,87*,-35%,-14%
COc1ccc(/C=C/C(=O)NC(=S)NNC(=O)c2cccnc2)cc1,50%,-14,-1%,-1,-20%,-9%
O=C(Nc1ccc(NC(=O)c2cccc([N+](=O)[O-])c2)cc1)c1cccc([N+](=O)[O-])c1,39%,x,-7%,30*,9%,-36%
Cn1nnc(-c2ccc(OCc3ccccc3F)cc2)n1,0%,94*,-3%,44*,2%,2%
CCN(CC)c1cc(C)c2cc(NC(=O)c3cccc(F)c3)ccc2n1,x,x,-2%,x,x,x
Cc1cc(C)c(NC(=O)C2CCCN2CCOC(=O)c2ccccc2)c(C)c1 (stereo not drawn),-2%,-8,-2%,-5,-7%,125%
N/C(=N\OC(=O)CCN1C(=O)c2ccccc2C1=O)c1ccccn1,61%,15,0%,7,0%,-12%
Cc1cccc(C)c1-n1c(SCC(=O)Nc2ccc(C(=O)O)cc2)nnc1-c1cccc(S(=O)(=O)N(C)C)c1,0%,6,6%,-4,2%,-30%
COc1ccc(CNC(=O)C[C@H]2C[C@H](C(=O)N3CCOCC3)[C@@]3(C)c4[nH]c5cc(-c6ccco6)ccc5c4CCN3C2=O)cc1OC,-28%,x,x,x,3%,188%
CC1(C)C(O)=C(c2nc3ccccc3[nH]2)C(=N)N1c1ccccc1,96%,-13,1%,-2,-1%,0%
N#C/C(=C\c1cn(Cc2cccc(F)c2)c2ccccc12)C(=O)NCc1ccco1,-9%,28*,u,25*,15%,-26%
Fc1cc(Br)ccc1NC(=S)Nc1ccccc1,6%,65*,-2%,50*,-13%,-22%
O=C(CSc1cccs1)Nc1ccc(Cl)cc1,1%,50*,12%,54*,-4%,-21%
CCCn1cnc2c(N)c(C)c(C)cc21,-7%,12,6%,-4,-4%,0.32µM*
Clc1ccc(CSc2snnc2-c2ccccc2)c(Cl)c1,7%,98*,9%,43*,-19%,-24%
N#Cc1cc2cc3ccccc3nc2n2c(=O)c3ccccc3nc12,-2%,-8,u,7,-1%,-11%[11.4 µM]
Cc1ccc(NC(=O)CCc2c[nH]c3ccccc23)nc1,-4%,35*,u,11*,-3%,-34%
